Assay results from PubChem BioAssay (NCI).
The panel holds about 83,000 compounds, 20% with a hit somewhere; the sample as a whole holds those more often.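 Results are percent growth after 48 hours of single-concentration exposure. 100 means growth as in untreated cells, lower positive values show inhibition; negative values down to -100 show cell death.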 The source made the active and inactive calls. The calls were made as follows: active = growth percent below 10; inactive = the rest.

What was measured:
Assay in all cases: NCI-60 one-dose screen, 48 h (100 = growth as untreated, 0 = no growth, -100 = all killed)
Conditions in all cases: 10 µM unless noted
SR leukemia = system: SR leukemia
RPMI-8226 leukemia = system: RPMI-8226 leukemia
OVCAR-8 ovarian = system: OVCAR-8 ovarian
OVCAR-4 ovarian = system: OVCAR-4 ovarian
SK-OV-3 ovarian = system: SK-OV-3 ovarian
HS 578T breast = system: HS 578T breast
NCI/ADR-RES ovarian = system: NCI/ADR-RES ovarian
T-47D breast = system: T-47D breast
BT-549 breast = system: BT-549 breast
MDA-MB-435 melanoma = system: MDA-MB-435 melanoma
SW-620 colon = system: SW-620 colon
MCF7 breast = system: MCF7 breast
HCT-116 colon = system: HCT-116 colon
IGROV1 ovarian = system: IGROV1 ovarian
HCC-2998 colon = system: HCC-2998 colon
KM12 colon = system: KM12 colon
OVCAR-5 ovarian = system: OVCAR-5 ovarian
OVCAR-3 ovarian = system: OVCAR-3 ovarian

Measured: growth

O=C1c2c(c3c4cc(Br)ccc4[nH]c3c3ccc4ccccc4c23)C(=O)N1CCN1CCCCC1
active: SR leukemia -21.6% | RPMI-8226 leukemia -36.5% | OVCAR-8 ovarian -51.8% | NCI/ADR-RES ovarian 6.23% | MDA-MB-435 melanoma -41.8% | MCF7 breast -35.6% | HCT-116 colon -61.8%
inactive: OVCAR-4 ovarian 95.2% | SK-OV-3 ovarian 57% | HS 578T breast 104% | T-47D breast 43.3% | BT-549 breast 91% | SW-620 colon 10.5%

COc1cc(OC)c(S(N)(=O)=O)cc1C(=O)/C=C/c1ccccc1
active: SR leukemia 8.18% | MDA-MB-435 melanoma 9.57% | SW-620 colon 3.85% | KM12 colon 3.96%
inactive: RPMI-8226 leukemia 18.5% | OVCAR-8 ovarian 65.3% | OVCAR-4 ovarian 77.7% | SK-OV-3 ovarian 81.1% | IGROV1 ovarian 25.7% | HS 578T breast 26.5% | NCI/ADR-RES ovarian 48.3% | T-47D breast 13.6% | BT-549 breast 16.7% | MCF7 breast 10.9% | HCT-116 colon 11.7% | HCC-2998 colon 22.3%

C[C@H]1[C@H](C)CC[C@]2(COC(=O)c3cccnc3)CC[C@]3(C)C(=CC[C@@H]4[C@@]5(C)CCCNC(C)(C)[C@@H]5CC[C@]43C)[C@H]12
active: SR leukemia -8.33%
inactive: OVCAR-8 ovarian 86.2% | OVCAR-5 ovarian 90.9% | OVCAR-4 ovarian 70.5% | SK-OV-3 ovarian 92.5% | IGROV1 ovarian 65% | OVCAR-3 ovarian 68.4% | HS 578T breast 78.8% | NCI/ADR-RES ovarian 88.5% | T-47D breast 61% | BT-549 breast 76.5% | MDA-MB-435 melanoma 68.5% | SW-620 colon 39.1% | MCF7 breast 67.3% | HCT-116 colon 33.5% | HCC-2998 colon 49.6%

CC(C)C(=O)Nc1ccc(-c2nc(-c3cccc(O)c3)c(-c3ccnc(Br)c3)[nH]2)cc1
active: SR leukemia -3.9% | HS 578T breast -12% | T-47D breast 7.84%
inactive: OVCAR-8 ovarian 49.5% | OVCAR-5 ovarian 84.3% | OVCAR-4 ovarian 43.4% | SK-OV-3 ovarian 54.5% | IGROV1 ovarian 59.4% | OVCAR-3 ovarian 56.1% | NCI/ADR-RES ovarian 92.3% | BT-549 breast 60.5% | SW-620 colon 43.2% | MCF7 breast 11.7% | HCT-116 colon 53.4% | HCC-2998 colon 67.9%

CC(=O)Nc1nc2c(s1)C1=CC[C@H]3[C@@H]4CC[C@H](C(C)=O)[C@@]4(C)CC[C@@H]3[C@@]1(C)CC2
inactive: SR leukemia 59.4% | OVCAR-8 ovarian 78.6% | OVCAR-5 ovarian 80.6% | OVCAR-4 ovarian 80.5% | SK-OV-3 ovarian 59.9% | IGROV1 ovarian 99.1% | OVCAR-3 ovarian 74.8% | HS 578T breast 33.8% | NCI/ADR-RES ovarian 81.6% | T-47D breast 68% | BT-549 breast 62.3% | SW-620 colon 82.3% | MCF7 breast 20.6% | HCT-116 colon 60.4% | HCC-2998 colon 96.9% | KM12 colon 47.7%

CC(=O)Nc1ccc(NC(=O)Nc2cccc(-c3nc(-c4ccc(NC(=O)c5cccnc5)cc4Cl)no3)c2)cc1C(F)(F)F
inactive: NCI/ADR-RES ovarian 69.2%
active: SR leukemia -25.1% | OVCAR-8 ovarian -9.07% | OVCAR-5 ovarian -49.4% | OVCAR-4 ovarian -53.7% | SK-OV-3 ovarian -57.9% | IGROV1 ovarian -54% | OVCAR-3 ovarian -63.7% | HS 578T breast -22.9% | T-47D breast -43.7% | BT-549 breast -29.9% | SW-620 colon -62.8% | MCF7 breast -61.3% | HCT-116 colon -47.4% | HCC-2998 colon -77.6% | KM12 colon -46.2%

CN(c1ccc(Cl)cc1)S(=O)(=O)c1ccc(-c2cnc(C3CC3)o2)cc1
active: SR leukemia 8.67% | OVCAR-3 ovarian 9.18% | KM12 colon 8.94%
inactive: OVCAR-8 ovarian 30.7% | OVCAR-4 ovarian 54.7% | SK-OV-3 ovarian 84.1% | HS 578T breast 49.3% | NCI/ADR-RES ovarian 13.6% | T-47D breast 58.9% | BT-549 breast 35.1% | SW-620 colon 25.8% | MCF7 breast 15% | HCT-116 colon 10.6% | HCC-2998 colon 22.7%

O=C(Nc1cccc(Cl)c1)Nc1nc2ccc(-c3cccc4ccccc34)cc2s1
inactive: SR leukemia 90% | OVCAR-8 ovarian 42.9% | OVCAR-5 ovarian 84% | OVCAR-4 ovarian 20.4% | SK-OV-3 ovarian 66.8% | IGROV1 ovarian 55.2% | OVCAR-3 ovarian 13.5% | HS 578T breast 72.9% | NCI/ADR-RES ovarian 57.5% | T-47D breast 11.2% | BT-549 breast 102% | SW-620 colon 43.7% | MCF7 breast 58.3% | HCT-116 colon 27% | HCC-2998 colon 57.3% | KM12 colon 23%

O=S(=O)(Nc1ccc2c(c1)OC(F)(F)O2)c1ccc(-c2cnc(C3CC3)o2)cc1
inactive: SR leukemia 27.8% | OVCAR-8 ovarian 56.3% | OVCAR-5 ovarian 73.2% | OVCAR-4 ovarian 59.4% | SK-OV-3 ovarian 65.6% | IGROV1 ovarian 42.8% | OVCAR-3 ovarian 20.3% | HS 578T breast 40.6% | NCI/ADR-RES ovarian 24.7% | T-47D breast 31.6% | BT-549 breast 52.1% | SW-620 colon 23.7% | MCF7 breast 19.9% | HCC-2998 colon 72.8% | KM12 colon 30.9%

COc1ccc(NS(=O)(=O)c2ccc(-c3cnc(C4CC4)o3)cc2)cc1Cl
inactive: SR leukemia 23.2% | OVCAR-8 ovarian 40.4% | OVCAR-5 ovarian 48.8% | OVCAR-4 ovarian 52.5% | SK-OV-3 ovarian 60% | IGROV1 ovarian 41.4% | OVCAR-3 ovarian 15.5% | HS 578T breast 28.1% | NCI/ADR-RES ovarian 18.6% | T-47D breast 30.3% | BT-549 breast 57.5% | SW-620 colon 22.6% | MCF7 breast 17.4% | HCT-116 colon 26.7% | HCC-2998 colon 53.1% | KM12 colon 22.7%

CCOC(=O)C1=C(C)Nc2nnc(Nc3ccccc3)n2C1c1ccccc1 (stereo not drawn)
active: OVCAR-3 ovarian 5.94% | HCT-116 colon 7.91%
inactive: RPMI-8226 leukemia 77% | OVCAR-8 ovarian 72.5% | OVCAR-5 ovarian 91.2% | OVCAR-4 ovarian 34.6% | SK-OV-3 ovarian 94.6% | IGROV1 ovarian 62.8% | HS 578T breast 75.8% | NCI/ADR-RES ovarian 70.8% | T-47D breast 58.2% | BT-549 breast 84% | MDA-MB-435 melanoma 86.8% | SW-620 colon 35.2% | MCF7 breast 55.7% | HCC-2998 colon 105% | KM12 colon 94.7%

C#C[C@]1(O)CC[C@H]2[C@@H]3CC=C4c5sc(-c6cccc(F)c6)nc5CC[C@]4(C)[C@H]3CC[C@@]21C
inactive: SR leukemia 76.4% | OVCAR-8 ovarian 96.8% | OVCAR-5 ovarian 83.2% | OVCAR-4 ovarian 110% | SK-OV-3 ovarian 92.7% | IGROV1 ovarian 97.2% | OVCAR-3 ovarian 102% | HS 578T breast 68.7% | NCI/ADR-RES ovarian 89.1% | T-47D breast 65.4% | BT-549 breast 96.3% | SW-620 colon 89.7% | MCF7 breast 66.7% | HCT-116 colon 80.6% | HCC-2998 colon 85.2% | KM12 colon 75.6%

C#C[C@]1(O)CC[C@H]2[C@@H]3CC=C4c5sc(Nc6cc(OC)ccc6OC)nc5CC[C@]4(C)[C@H]3CC[C@@]21C
inactive: OVCAR-8 ovarian 40.1% | OVCAR-5 ovarian 56.7% | OVCAR-4 ovarian 64.3% | OVCAR-3 ovarian 59.2% | NCI/ADR-RES ovarian 55.6% | T-47D breast 22.8% | BT-549 breast 30.2% | SW-620 colon 18.4% | HCT-116 colon 19.3% | HCC-2998 colon 62.4% | KM12 colon 24.6%
active: SR leukemia 3.13% | SK-OV-3 ovarian 5.82% | HS 578T breast -13.8% | MCF7 breast -2.69%

Cc1nn(-c2ccc(Br)cc2)c2nc(CCl)[nH]c(=O)c12
active: RPMI-8226 leukemia -53.9%
inactive: OVCAR-8 ovarian 102% | OVCAR-5 ovarian 102% | OVCAR-4 ovarian 116% | SK-OV-3 ovarian 106% | IGROV1 ovarian 97.4% | OVCAR-3 ovarian 116% | NCI/ADR-RES ovarian 104% | T-47D breast 91.5% | BT-549 breast 101% | MDA-MB-435 melanoma 103% | SW-620 colon 110% | MCF7 breast 82.3% | HCT-116 colon 98.3% | KM12 colon 83.6%

O=C(CN1CCN(c2cc(=O)n(-c3ccccc3)c3ccccc23)CC1)Nc1ccc([N+](=O)[O-])cc1
inactive: SR leukemia 88.6% | OVCAR-8 ovarian 91.3% | OVCAR-5 ovarian 98.7% | OVCAR-4 ovarian 65.9% | SK-OV-3 ovarian 99.3% | IGROV1 ovarian 84.3% | OVCAR-3 ovarian 90.9% | HS 578T breast 89.9% | NCI/ADR-RES ovarian 91.1% | T-47D breast 64.9% | BT-549 breast 94.5% | SW-620 colon 92.3% | MCF7 breast 88.2% | HCT-116 colon 92.6% | KM12 colon 92.9%

Cc1cc(NS(=O)(=O)c2ccc(-c3cnc(C4CC4)o3)cc2)ccc1I
inactive: SR leukemia 32.9% | OVCAR-8 ovarian 46.4% | SK-OV-3 ovarian 66.2% | IGROV1 ovarian 36.7% | HS 578T breast 40% | NCI/ADR-RES ovarian 14.3% | T-47D breast 32.5% | BT-549 breast 36% | SW-620 colon 25.5% | MCF7 breast 25.4% | HCT-116 colon 28.3% | HCC-2998 colon 63.8% | KM12 colon 27.4%
active: OVCAR-3 ovarian 8.32% | MDA-MB-435 melanoma 3.85%

O=S(=O)(Nc1ccc(-c2nc(-c3cccc(O)c3)c(-c3ccnc(Br)c3)[nH]2)cc1)c1ccccc1
active: SR leukemia -9.8% | OVCAR-8 ovarian 9.98% | OVCAR-4 ovarian 9.17% | HS 578T breast -0.856% | T-47D breast 1.01% | MCF7 breast 7.26%
inactive: OVCAR-5 ovarian 64.6% | SK-OV-3 ovarian 54.7% | IGROV1 ovarian 42.1% | OVCAR-3 ovarian 32.1% | NCI/ADR-RES ovarian 61.1% | BT-549 breast 51.9% | SW-620 colon 49.8% | HCT-116 colon 27% | HCC-2998 colon 32.4% | KM12 colon 21.5%

COC(=O)c1c(C(=O)OC)c2n(CC(=O)Nc3cccc4cccnc34)c3ccccc3n2c1C(=O)c1ccc(C)cc1
inactive: SR leukemia 122% | OVCAR-8 ovarian 92.4% | OVCAR-5 ovarian 102% | OVCAR-4 ovarian 99.8% | SK-OV-3 ovarian 119% | IGROV1 ovarian 97.6% | OVCAR-3 ovarian 114% | HS 578T breast 111% | NCI/ADR-RES ovarian 96% | T-47D breast 83.4% | BT-549 breast 110% | SW-620 colon 95.1% | MCF7 breast 93.4% | HCT-116 colon 49.5% | KM12 colon 109%

COc1cc(C2=NN(C(C)=O)C(c3ccc(N4CCOCC4)cc3)C2)cc(OC)c1OC (stereo not drawn)
inactive: SR leukemia 108% | OVCAR-8 ovarian 101% | OVCAR-5 ovarian 103% | OVCAR-4 ovarian 107% | SK-OV-3 ovarian 97.4% | IGROV1 ovarian 98.5% | OVCAR-3 ovarian 120% | HS 578T breast 108% | NCI/ADR-RES ovarian 99.5% | T-47D breast 97.1% | BT-549 breast 92.2% | SW-620 colon 105% | MCF7 breast 96.3% | HCT-116 colon 95.7% | HCC-2998 colon 107% | KM12 colon 106%
